About 2,700 (4%) of roughly 68,000 compounds showed an effect of 50% or more. The full list was thinned out, with strong results kept by preference.

In the assay the test system is Plasmodium berghei. The assay can be described thus: Screen against P. berghei liver stage (PbLuc), transformed with Luciferase, at 2uM. The format is functional, HepG2. As to conditions: tested at 2 uM.
On to `CCCn1nc2c(cc1=O)CN(CCN1CCCC1=O)CC2`, for which the INHIBITION turned out to be -33.39%.
As for `Cc1cc(C)nc(NCCC(=O)NCCn2ccnc2C)n1`, the figure is 28.4%; as for `CC(NC(=O)CCc1nc(C(C)(C)C)no1)c1nnc2n1CCC2` (stereo not drawn), 64.2%; as for `N[C@H]1CN(Cc2cnc(N3CCCC3)nc2)C[C@@H]1C1CC1`, 22.18%.
`CC(C)(C)OC(=O)N1CCCN(c2nnc(C3CC3)s2)CC1`: the INHIBITION worked out at 34.69%.
The same measure for `CC(=O)Nc1ccc(CN2CCc3[nH]cnc3C2c2nccn2C)cc1` (stereo not drawn): -42.54%.
As for `CNC(=O)COc1cccc(CNCc2c(C)noc2C)c1`, the figure is -16.18%; as for `Cc1cnccc1N1CCCN(C(=O)CCCc2cn[nH]c2)CC1`, 9.17%; as for `CCCn1cnnc1CN(C)C(=O)C1CCC(=O)N(C2CCCC2)C1` (stereo not drawn), 31.35%.
As for `CCc1ccc(C(=O)N2CCCN(Cc3csc(CC)n3)CC2)o1`, the figure is 50.61%; as for `CN(CC(=O)NCc1ccccn1)C1CCCN(c2cccnn2)C1` (stereo not drawn), -117.12%; as for `CCCNC(=O)CNc1cc(C#N)ccc1OCC`, -19.76%.
For the molecule `Cc1nn(C)c(C)c1C1CCCN1CC(=O)NCc1ccccn1` (stereo not drawn), the INHIBITION is -29.54%.
The same measure for `CC(C)OC(=O)N1CCCCC1CCn1cccn1` (stereo not drawn): 29.71%.
As for `Cc1cc(C)nc(N2CCC(CNC(=O)c3cnccn3)CC2)n1`, the figure is 95.75%.
`CCc1ccc(C2CC(=O)Nc3c2c(=O)[nH]n3C(C)C)cc1` (stereo not drawn): the INHIBITION came out at -9.13%.
For `COc1cccc(OCCCc2cncc(C(N)=O)c2)c1`, the INHIBITION worked out at 61.08%.
`Nc1ncc(CN2C[C@H](C3CC3)[C@@H](N)C2)cn1`: the INHIBITION is 64.38%.
As for `CCC(=O)N1CCCC1C(=O)N1CCC(Cc2ccc(F)cc2)CC1` (stereo not drawn), the figure is 69.52%; as for `O=C(O)CCn1ccc(=O)c2cc(F)ccc21`, 55.73%.
The same measure for `Cc1cc(C[S+]([O-])CC(=O)NCc2ccccc2)no1` (stereo not drawn): -15.28%; for `CN(Cc1ccccn1)C(=O)[C@]12COC[C@H]1CN(Cc1cnn(C)c1)C2`: 0.3%.
As for `COc1cc2c(nn1)CCN(Cc1nc(Cc3ccccc3)no1)C2`, the figure is 48.93%; as for `CC(Cn1cccn1)NCCCc1nc(-c2cccs2)no1` (stereo not drawn), 21.39%; as for `COCCNC(=O)CCNc1ccc(Cl)cn1`, 33.64%.
For the molecule `Cc1ncc(CNC(=O)CCc2c(C)noc2C)c(C2CCCN2C)n1` (stereo not drawn), the INHIBITION worked out at 58.18%.
The same measure for `O=C(NCc1ncc(-c2ccccc2)o1)NC1CCC(O)CC1` (stereo not drawn): 13.58%; for `CS(=O)(=O)c1ccc(C(=O)N2CCCC(n3cncn3)C2)o1` (stereo not drawn): -15.41%; for `Cc1cnn(C2CCCN(C(=O)CCCNc3ncccn3)C2)c1` (stereo not drawn): -34.45%.
The same measure for `O=C(C1CC(=O)N(c2ccccc2Br)C1)N1CCCCCC1` (stereo not drawn): 57.51%; for `Cc1ccc([C@@H]2CN(S(=O)(=O)C(C)C)C[C@H]2N(C)C)cc1`: 4.47%.
As to `CC1CCN(C(=O)[C@@H]2C[C@H]3OCC[C@H]3N(Cc3ccoc3)C2)CC1`, the INHIBITION came out at 23.1%.
For `c1cncc(COCc2cncc3c2CCN(Cc2ccoc2)C3)c1`, the INHIBITION is given as 25.5%.
Consider `O=c1c(Cc2ccccc2)c(O)ccn1CCc1ccccc1`, for which the INHIBITION was 44.59%.
The same measure for `COc1ccc(CCC(C)Nc2cccc(SC)c2)cc1` (stereo not drawn): 2.5%.
The same measure for `Cc1nc(C)n(Cc2cccc(NC(=O)N(C)CCC(C)O)c2)n1` (stereo not drawn): -3.2%; for `O=C(c1ccno1)N1CCCC(c2ncncc2-c2ccncc2)C1` (stereo not drawn): 6.13%.
The same measure for `COc1ccc(C[C@H]2CN(C(=O)c3cc(C)no3)CC[C@H]2OC)cc1`: 51.26%.
`CC(C)(C)NC(=O)CN1CCCC(c2ccc(C(=O)O)cc2)C1` (stereo not drawn): the INHIBITION is 31.27%.
As for `Nc1nnc(Cn2nnc(-c3ccccc3F)n2)s1`, the figure is 39.58%; as for `CCCS(=O)(=O)NCC(O)c1c(Cl)cccc1Cl` (stereo not drawn), -35.21%.
As for `CC(C)c1n[nH]c(C2CN(CCCS(C)(=O)=O)CCO2)n1` (stereo not drawn), the figure is 69.11%; as for `Cn1cc(CN2CCCC3(CCN(c4cccnc4)C3=O)C2)cn1` (stereo not drawn), -7.09%; as for `Cc1nccn1C1CCCN(C(=O)c2ccnc(-n3ccnc3)c2)C1` (stereo not drawn), -13.24%.
For the molecule `Cc1nc(C)c(C(C)NCc2c(C(C)C)nn(C)c2N(C)C)s1` (stereo not drawn), the INHIBITION is -34.69%.
With `Cn1ncc2c1NC(=O)CC2c1ccc(O)cc1` (stereo not drawn), the INHIBITION was 16.01%.
The same measure for `c1nc(N2CCCC(Cn3cncn3)C2)c2ccsc2n1` (stereo not drawn): -1.74%.
The same measure for `O=C(NCc1ccon1)c1c(F)cc(Br)cc1F`: 1.04%; for `COC(=O)C(C)N1CCCc2cc(OC)ccc2C1` (stereo not drawn): 58.69%.
As for `CC(C)C(=O)N1CCN(Cc2cnn(C)c2)CC2(CC(=O)N(C)C2)C1` (stereo not drawn), the figure is -2.69%; as for `FC(F)(F)c1n[nH]c2c1CN(Cc1cn3ccccc3n1)CC2`, -7.14%.
For `Cc1nc(C2CCCNC2)cc(N2CCc3nc(N)sc3C2)n1` (stereo not drawn), the INHIBITION is on record as 17.41%.
The same measure for `CCC(CC)(CCO)CNC(=O)c1ccon1`: 34.69%.
As for `CSCCC(NC(N)=O)C(=O)NCc1ccc(-n2cccn2)cc1` (stereo not drawn), the figure is 50.42%.
The same measure for `CC(C)N(C)CC(=O)NCCc1nc(C(F)(F)F)cs1`: -18.28%; for `CCCS(=O)(=O)NC(=O)c1ccc(-n2nc(C)cc2C)cc1`: 59.04%; for `OCCOCCNCC1(c2ccc(F)cc2)CCOC1` (stereo not drawn): -18.52%.
`O=C(Nc1cc(F)ccc1OCC1CCCO1)c1ccoc1` (stereo not drawn): the INHIBITION is reported as -27.04%.
In the case of `CC[C@@H](CO)NC(=O)c1coc(COc2ccc3sc(C)nc3c2)n1`, the INHIBITION is given as -10.58%.
The same measure for `O=C(NCC1CCCO1)c1nc2c(s1)CCCN2Cc1ccccc1` (stereo not drawn): 29.3%.
As for `Cc1nnsc1C(=O)NCc1nn(C)c2c1COCC2`, the figure is -1.74%.
As for `O=C(c1cc(C2CC2)on1)N1C[C@@H]2COC[C@]2(COc2cccnc2)C1`, the figure is 22.68%.
On to `CC(C)c1ncc2c(n1)CN(Cc1nc(Cc3ccccc3)no1)CC2`, for which the INHIBITION is reported as 6.12%.

These data come from ChEMBL document CHEMBL4513216, “Probing the Open Global Health Chemical Diversity Library for Multistage-Active Starting Points for Next-Generation Antimalarials” (ACS Infect Dis, 2020).
